# Measured values taken from the supplement of paper PMC8728848.
# This excerpt belongs to a sample that is enriched for the strongest signals.
# B1: ArathEULS3 TAP (Arabidopsis thaliana) (protein)
# chain: IDENLYFQGGSMDEKTTGWRGGHVVEGLAGELEQLRARLEHHPQGQREPGGGGSLEITSLYKKAGFMEHHHQHHRHHQRDDGEDDRQSFGVPPPHVDAPPQPHGLYQSQPHFDPYAPTPQAPAPYRSETQFEPHAPPPYRSEPYFETPAPPPSFGHVSHVGHQSPNESYPPEHHRYGGYQQPSNSLLESHGDHSGVTHVAHHSSNQPQSSSGVYHKPDENRLPDNLAGLAGRATVKVYSKAEPNYNLTIRDGKVILAPADPSDEAQHWYKDEKYSTKVKDADGHPCFALVNKATGEAMKHSVGATHPVHLIRYVPDKLDESVLWTESKDFGDGYRTIRMVNNTRLNVDAYHGDSKSGGVRDGTTIVLWDWNKGDNQLWKIFPF
# Experiments:
# Assay in all cases: glycan array binding signal (z-score within array); higher = stronger binding
# Settings in all cases: glycan notation: IUPAC condensed, linker removed
# [1] = biological target: Neu5Ac(a2-6)Gal(b1-4)GlcNAc(b1-2)Man
# Method in brief: (§1)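 Columns mapping to the same glycan were averaged after glycan names were converted to IUPAC-condensed notation. The data come from 3228 arrays in the Consortium for Functional Glycomics database, limited to those with an available protein sequence. Binding is reported as a within-array Z-score averaged across arrays of one protein sequence and across linkers.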
# [2] = biological target: Neu5Ac(a2-6)Gal(b1-4)GlcNAc(b1-2)[Neu5Ac(a2-6)Gal(b1-4)GlcNAc(b1-6)]Man(a1-6)[Neu5Ac(a2-6)Gal(b1-4)GlcNAc(b1-2)Man(a1-3)][GlcNAc(b1-4)]Man(b1-4)GlcNAc(b1-4)GlcNAc
# Method in brief: as §1
# [3] = biological target: Neu5Ac(a2-6)Gal(b1-4)GlcNAc(b1-3)Gal(b1-4)GlcNAc(b1-6)[Gal(b1-3)]GalNAc
# Method in brief: as §1
# [4] = biological target: Neu5Ac(a2-6)Gal(b1-4)GlcNAc(b1-3)GalNAc
# Method in brief: as §1
# [5] = biological target: Neu5Ac(a2-6)Gal(b1-4)GlcNAc(b1-3)[Neu5Ac(a2-6)Gal(b1-4)GlcNAc(b1-6)]GalNAc
# Method in brief: as §1
# [6] = biological target: Neu5Ac(a2-6)Gal(b1-4)GlcNAc(b1-6)[Gal(b1-3)]GalNAc
# Method in brief: as §1
# [7] = biological target: Neu5Ac(a2-6)Gal(b1-4)GlcNAc6S
# Method in brief: as §1
# [8] = biological target: Neu5Ac(a2-6)GalNAc(b1-4)GlcNAc
# Method in brief: as §1
# [9] = biological target: Neu5Ac(a2-6)GlcNAc(b1-4)GlcNAc
# Method in brief: as §1
# [10] = biological target: Neu5Ac(a2-8)Neu5Ac(a2-3)Gal(b1-3)GalNAc(b1-4)[Neu5Ac(a2-8)Neu5Ac(a2-3)]Gal(b1-4)Glc
# Method in brief: as §1
# [11] = biological target: Neu5Ac(a2-8)Neu5Ac(a2-3)Gal(b1-4)GlcNAc
# Method in brief: as §1
# [12] = biological target: Neu5Ac(a2-8)Neu5Ac(a2-8)Neu5Ac(a2-3)[GalNAc(b1-4)]Gal(b1-4)Glc
# Method in brief: as §1
binder,measurement,setting,value
B1,glycan array binding signal (z-score),[1],0.021
same,glycan array binding signal (z-score),[2],-0.647
same,glycan array binding signal (z-score),[3],-0.634
same,glycan array binding signal (z-score),[4],0.12
same,glycan array binding signal (z-score),[5],0.364
same,glycan array binding signal (z-score),[6],0.429
same,glycan array binding signal (z-score),[7],-0.553
same,glycan array binding signal (z-score),[8],0.004
same,glycan array binding signal (z-score),[9],1.18
same,glycan array binding signal (z-score),[10],2.9
same,glycan array binding signal (z-score),[11],-0.433
same,glycan array binding signal (z-score),[12],-0.112
